Results on 39 sequences are retold here after the supplement of paper PMC6555819.

The experiment has as its system PPARg:RXRa 30nM:10nM, anti-RXR (NR concentration 30 nM, RXRa partner concentration 10 nM). Kind of experiment: PBM binding z-score (relative to random genomic background probes); higher = stronger binding; sequences stand for … in GC…GCGATTGACAGCGTAGAATGAAGG
In a few lines: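 Ligand-free nuclear receptor dimers were applied to custom Agilent 4×180K protein-binding microarrays whose double-stranded probes carried direct-repeat seeds, single-nucleotide variants, half-site ablations and random human genomic background sequences in 34-nt variable regions. Incubation lasted 1 h. Binding z-scores were computed against the random background probes from regression-normalized fluorescence.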
For the sequence CGAACTAGGTAACCAGGACAGTGAAGAGGTTGGA, the PBM binding z-score came to 0.303.

CGAACTAGGTCAAAGGACAGTTAAAGGCGACGTA: the PBM binding z-score was 7.97.

CGAACTAGGTCAAAGGACAGTGCAAGGCGACGTA displayed a PBM binding z-score of 8.02.

The sequence CGAACTAGGTTACCAGGACAGTGAAGAGGTTGGA yielded a PBM binding z-score of 0.924.

Consider CGAACTAGGTCACCAGGAGAGTGAAGAGGTTGGA, for which the PBM binding z-score came out at 4.58.

ATATGTAGGTTAGGGTCATCCAGAAAGTAGGGAA: the PBM binding z-score turned out to be 4.94.

Sequence CGAACTAGGTCACCCGGACAGTGAAGAGGTTGGA returned a PBM binding z-score of 4.46.

The sequence ATATGTAGGTTTGGGTCATTCAGAAAGTAGGGAA returned a PBM binding z-score of 1.4.

For CGAACTAGGTCAAAGGACAGGGAAAGGCGACGTA, the PBM binding z-score is 8.45.

CGAACTAGGTCACAGGACAGTGAAAGGCGACGTA: the PBM binding z-score was found to be 4.65.

For the sequence CGAAATAGGTCACCAGGACAGTGAAGAGGTTGGA, the PBM binding z-score stood at 4.7.

CGAACTAGGTCGAAGGACAGTGAAAGGCGACGTA gave a PBM binding z-score of 2.98.

Sequence CGAACTAGTTCAAAGGACAGTGAAAGGCGACGTA yielded a PBM binding z-score of 1.75.

For the sequence ATATGTAGGTTATGGTCATTCAGAAAGTAGGGAA, the PBM binding z-score stood at 2.18.

Sequence CGAACTAGGTTAAAGGACAGTGAAAGGCGACGTA showed a PBM binding z-score of 7.49.

Take CGAACTAGGTCAAAGGACAGAGAAAGGCGACGTA: the PBM binding z-score is 8.15.

As to CGAACTAGGTCACCAGGACAGTGATGAGGTTGGA, the PBM binding z-score is 4.75.

The sequence ATATGTAGGTTAGGGTCATGCAGAAAGTAGGGAA registered a PBM binding z-score of 4.91.

As for CGAACTAGGTCAAAGGACAGTGACAGGCGACGTA, the PBM binding z-score was determined as 8.9.

The sequence CGTACTAGGTCAAAGGACAGTGAAAGGCGACGTA displayed a PBM binding z-score of 8.11.

With ATACGTAGGTTAGGGTCATTCAGAAAGTAGGGAA, the PBM binding z-score is 1.32.

The sequence ATATGTAGGTTAGGGTCATTAAGAAAGTAGGGAA gave a PBM binding z-score of 4.1.

CGAACTAGGTGACCAGGACAGTGAAGAGGTTGGA: the PBM binding z-score is 1.03.

For CGAACTAGGTCATAGGACAGTGAAAGGCGACGTA, the PBM binding z-score turned out to be 6.41.

For the sequence CGAGCTAGGTCAAAGGACAGTGAAAGGCGACGTA, the PBM binding z-score worked out at 3.68.

ATATGTAGGTGAGGGTCATTCAGAAAGTAGGGAA gave a PBM binding z-score of 4.94.

Sequence ATAGGTAGGTTAGGGTCATTCAGAAAGTAGGGAA displayed a PBM binding z-score of 2.63.

AGATGTAGGTTAGGGTCATTCAGAAAGTAGGGAA returned a PBM binding z-score of 3.83.

The sequence AAATGTAGGTTAGGGTCATTCAGAAAGTAGGGAA came in with a PBM binding z-score of 5.16.

In the case of CGAACTAGGTCAAAGGAAAGTGAAAGGCGACGTA, the PBM binding z-score was found to be 5.62.

CGAACTAGGTCACCAGGACATTGAAGAGGTTGGA came in with a PBM binding z-score of 4.88.

For CGAACTAGGTCAAAGGACAGTCAAAGGCGACGTA, the PBM binding z-score is 8.42.

In turn, CGAAATAGGTCAAAGGACAGTGAAAGGCGACGTA had a PBM binding z-score of 7.99.

Sequence ATATGAAGGTTAGGGTCATTCAGAAAGTAGGGAA showed a PBM binding z-score of 1.82.

For ATATGTGGGTTAGGGTCATTCAGAAAGTAGGGAA, the PBM binding z-score is 3.82.

On to CGAACTAGGTCAAAGGACAGTAAAAGGCGACGTA, for which the PBM binding z-score stood at 7.65.

As for ATATGTAGGTTAGGGGCATTCAGAAAGTAGGGAA, the PBM binding z-score came out at 2.78.

In turn, CGAACTAGGTCACCAGGCCAGTGAAGAGGTTGGA registered a PBM binding z-score of 4.02.

Sequence CGAACTAGGTCACCAAGACAGTGAAGAGGTTGGA registered a PBM binding z-score of 4.53.
